In PubChem BioAssay AID489018 (Southern Research Specialized Biocontainment Screening …, 2010) one finds outcome data, which are given here for 29 compounds.

Hit rate of the full screen: of about 2,300 compounds, about 350 (15%) were called active. The rule behind the calls is not given here. The list is a sample of the results. Measured potencies and affinities stand elsewhere.

The test can be described thus: HepG2 cell cytotoxicity, dose response, cytotoxicity control for non-replicating M. tuberculosis project (AID 489018).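 Note: HepG2 human liver cells.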 The following applies: series mostly up to 20 µM.
With `Cc1ccc(-c2nc3ccccn3c2Nc2ccccc2)o1`, the call was inactive. With `CCc1ccc(NC(=O)C(=O)NNC(=O)c2cccc(OC)c2)cc1`, the outcome was inactive.

As to `Cc1ccc(NCCC(=O)c2cccs2)cc1`, the result was inactive. For `CC1(C(=O)OCC(=O)Nc2nnc(-c3ccccc3)o2)CC1(Cl)Cl` (centres undefined), the result was inactive. For `O=C(COc1ccc(Cl)cc1)Nc1ccc(Cl)cn1`, the outcome was inactive. As to `Cn1c(=O)c(Oc2ccc(Cl)cc2)c(O)c2ccccc21`, the result was inactive. The value for `CC1CCCN(CCCOc2ccc([N+](=O)[O-])cc2)C1` (centres undefined) was “inactive”.

For `Cc1ccccc1OCCNc1cc(N2CC(C)NC(C)C2)ccc1[N+](=O)[O-]` (centres undefined), the call was inactive. In the case of `CCOc1ccc(-c2cc(CCCC(=O)NCCC(C)C)no2)cc1`, the call was inactive.

As to `Cc1ccc(C2=N/C(=C\c3cccnc3)C(=O)O2)cc1`, the call was inactive. The same measure for `O=C1OC(/C=C/c2ccccc2)=NC/1=C\c1cccnc1`: “inactive”; for `COc1ccc(-c2cc(=O)oc(-c3cccc(C)c3)n2)cc1`: “inactive”; for `O=C(CCC1CCCC1)Nc1ccc(Br)cn1`: “inactive”. For the compound `CCOC(=O)c1sc2nc(CSc3ccccc3)nc(NCCN(C)C)c2c1C`, the result was inactive.

For `Cc1cc(C)n(-c2nc(NCCCO)c3c4c(sc3n2)CCCC4)n1`, the result was inactive. With `CC1=C/C(=N\OS(=O)(=O)c2ccccc2)C(C)=CC1=O`, the compound was called inactive. Regarding `O=C1CSC(=S)N1Cc1cccnc1`, the call was inactive.

`COc1cccc(C(=O)OCn2nnc3ccccc3c2=O)c1OC`: the compound was called inactive.

In the case of `O=C(OCn1nnc2ccccc2c1=O)c1ccc(Br)o1`, the outcome was inactive. `c1ccc(-c2nc3c(ccc4ccccc43)[nH]2)nc1`: the result was inactive. The value for `O=[N+]([O-])c1ccc(-c2nc3ccc([N+](=O)[O-])cc3[nH]2)cc1` was “inactive”; that for `CCOC(=O)CNCCC(=O)c1ccc(Br)cc1` was “inactive”; that for `COc1cc(OC)c2c(OC)cccc2n1` was “inactive”. For `CCN1CCN(c2ccc(S(=O)(=O)N3CCCCC3)cc2NC(=O)c2ccc([N+](=O)[O-])s2)CC1`, the compound was called inactive. The value for `C/C(=N/NC(=O)c1cc2ccccc2cc1O)C1C(=O)c2ccccc2C1=O` was “inactive”; that for `CCN(CC)c1ccc2cc(C(=O)NCc3ccc(F)cc3)c(=N)oc2c1` was “inactive”; that for `COCCSc1nnc(NC(=O)CCS(=O)(=O)Cc2ccccc2)s1` was “inactive”. Turning to `CCC(C)n1nnc2c(=O)oc3ccccc3c21` (centres undefined), the result was inactive. `O=C(Nc1ncc([N+](=O)[O-])s1)c1cccs1`: the call was inactive.
